In PubChem BioAssay AID1159580 (chemical genetic matrix, 2015):
Several values for one entry are separate records, joined by “and”; a condition that tells them apart may be missing. Equal values may be shown once. Out of some 5,500 compounds screened, about 2,000 (36%) were called active. Roughly 18% stayed inconclusive and do not appear here. Rule as the data show it: active = normalized growth mostly below about 0.91 (no sharp cut-off); inconclusive = no clear call, values can overlap the other calls; inactive = mostly above about 0.92. This is one part of the list.

Assay: chemical genetic growth profiling, strain panel (AID 1159580);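 also: tested at 20 µM; growth read once vehicle control cultures reached saturation at 30 °C; 1 = growth at the plate median or of vehicle wells; lower values mean less growth of the strain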
Settings: S. cerevisiae deletion strains, growth OD

Measured: normalized growth

COc1cc2c(cc1O)CCNC2C (stereo not drawn)
inactive: locus YAL021C, strain ccr4, hits give low values 1.01 | locus YAL026C, strain drs2, hits give low values 1 | locus YAL030W, strain snc1, hits give low values 0.993 | locus YBL061C, strain skt5, hits give low values 1 | locus YBR009C, strain hhf1, hits give low values 1 | locus YBR021W, strain FUR4, hits give low values 1.01 | locus YBR023C, strain chs3, hits give low values 0.999 | locus YBR171W, strain sec66, hits give low values 0.982 | locus YBR229C, strain ROT2, hits give low values 0.993 | locus YBR231C, strain swc5, hits give low values 0.984 | locus YBR279W, strain paf1, hits give low values 0.996 | locus YCL011C, strain gbp2, hits give low values 0.992 | locus YCL016C, strain dcc1, hits give low values 1.01 | locus YCL029C, strain bik1, hits give low values 0.968 | locus YCL061C, strain MRC1, hits give low values 0.989 | locus YCL069W, strain vba3, hits give low values 0.996 | locus YCR088W, strain abp1, hits give low values 0.975 | locus YDL005C, strain med2, hits give low values 0.978 | locus YDL035C, strain GPR1, hits give low values 1.03 | locus YDL040C, strain nat1, hits give low values 0.991 | locus YDL074C, strain BRE1, hits give low values 1 | locus YDL101C, strain DUN1, hits give low values 0.989 | locus YDL134C, strain PPH21, hits give low values 1 | locus YDL185W, strain tfp1, hits give low values 0.981 | locus YDL192W, strain arf1, hits give low values 0.976 | locus YDR001C, strain nth1, hits give low values 0.999 | locus YDR069C, strain doa4, hits give low values 0.975 | locus YDR101C, strain arx1, hits give low values 0.963 | locus YDR137W, strain rgp1, hits give low values 0.99 | locus YDR150W, strain NUM1, hits give low values 0.996 | locus YDR159W, strain sac3, hits give low values 1.01 | locus YDR162C, strain NBP2, hits give low values 1.01 | locus YDR195W, strain ref2 0.94 | locus YDR297W, strain sur2, hits give low values 0.993 | locus YDR318W, strain mcm21, hits give low values 0.982 | locus YDR334W, strain swr1, hits give low values 0.99 | locus YDR335W, strain msn5, hits give low values 0.983 | locus YDR388W, hits give low values 0.98 | locus YDR392W, strain spt3, hits give low values 1.03 | locus YDR502C, strain sam2, hits give low values 0.982 | locus YEL003W, strain gim4, hits give low values 0.999 | locus YEL037C, strain rad23, hits give low values 1 | locus YEL061C, strain CIN8 (second series), hits give low values 0.99 | locus YEL061C, strain CIN8, hits give low values 0.996 | locus YER015W, strain faa2, hits give low values 0.995 | locus YER016W, strain bim1, hits give low values 1.01 | locus YER110C, hits give low values 0.965 | locus YER111C, strain swi4, hits give low values 0.975 | locus YER155C, strain BEM2 (second series), hits give low values 0.94 | locus YER155C, strain BEM2, hits give low values 0.98 | locus YER167W, strain BCK2, hits give low values 1.01 | locus YFR010W, strain ubp6, hits give low values 0.978 | locus YGL078C, strain dbp3, hits give low values 0.984 | locus YGL086W, strain mad1, hits give low values 0.968 | locus YGL167C, strain pmr1, hits give low values 0.993 | locus YGL173C, strain kem1, hits give low values 1 | locus YGL227W, strain vid30, hits give low values 0.993 | locus YGL240W, strain doc1, hits give low values 0.971 | locus YGL248W, strain PDE1, hits give low values 0.988 | locus YGL253W, strain hxk2, hits give low values 1 | locus YGR135W, strain pre9, hits give low values 0.977 | locus YGR252W, strain gcn5, hits give low values 0.983 | locus YHR013C, strain ard1, hits give low values 0.99 | locus YHR027C, strain rpn1, hits give low values 1 | locus YHR030C, strain SLT2, hits give low values 0.993 and 1.05 | locus YHR079C, strain IRE1 (second series), hits give low values 0.979 | locus YHR079C, strain IRE1, hits give low values 1.05 | locus YHR094C, strain hxt1, hits give low values 0.971 | locus YHR129C, strain ARP1, hits give low values 0.992 | locus YHR142W, strain chs7, hits give low values 1.01 | locus YHR200W, strain rpn10, hits give low values 1 | locus YIL066C, strain RNR3, hits give low values 1.01 | locus YIL073C, strain SPO22, hits give low values 0.963 | locus YIL125W, strain kgd1, hits give low values 0.981 | locus YIR030C, strain dcg1, hits give low values 0.978 | locus YJL092W, strain hpr5, hits give low values 0.991 | locus YJL095W, strain BCK1 (second series), hits give low values 0.978 | locus YJL095W, strain BCK1, hits give low values 0.984 and 1.01 | locus YJL115W, strain asf1, hits give low values 0.988 | locus YJL129C, strain trk1, hits give low values 0.99 | locus YJL134W, strain LCB3, hits give low values 0.995 | locus YJL154C, strain vps35, hits give low values 0.994 | locus YJL164C, strain tpk1, hits give low values 1 | locus YJL166W, strain qcr8, hits give low values 0.987 | locus YJL168C, strain set2, hits give low values 0.973 | locus YJL187C, strain SWE1 (second series), hits give low values 0.992 | locus YJR043C, strain POL32, hits give low values 1.05 | locus YJR066W, strain TOR1, hits give low values 0.982 | locus YKL009W, strain mrt4, hits give low values 0.961 | locus YKL068W, hits give low values 0.987 | locus YKL085W, strain MDH1 (second series), hits give low values 0.982 | locus YKL085W, strain MDH1, hits give low values 0.982 | locus YKL160W, strain elf1, hits give low values 0.994 | locus YKR001C, strain vps1, hits give low values 0.958 | locus YKR026C, strain gcn3, hits give low values 0.989 | locus YKR091W, strain srl3, hits give low values 0.991 | locus YLL001W, strain dnm1, hits give low values 0.982 | locus YLL026W, hits give low values 0.987 | locus YLL041C, strain sdh2, hits give low values 0.992 | locus YLR027C, strain aat2, hits give low values 0.98 | locus YLR039C, strain RIC1, hits give low values 1.02 | locus YLR058C, strain SHM2, hits give low values 0.995 | locus YLR102C, strain apc9, hits give low values 0.974 | locus YLR113W, strain HOG1, hits give low values 0.977 | locus YLR221C, strain rsa3, hits give low values 0.996 | locus YLR258W, strain gsy2, hits give low values 0.998 | locus YLR262C, strain YPT6 (second series), hits give low values 0.994 | locus YLR262C, strain YPT6, hits give low values 1.05 | locus YLR268W, strain sec22, hits give low values 0.965 | locus YLR320W, strain mms22, hits give low values 0.994 | locus YLR330W, strain CHS5, hits give low values 1 | locus YLR342W, strain FKS1 (second series), hits give low values 1.03 | locus YLR342W, strain FKS1, hits give low values 0.987 | locus YLR357W, strain rsc2, hits give low values 0.979 | locus YLR370C, strain arc18, hits give low values 0.988 | locus YLR371W, strain rom2, hits give low values 0.967 | locus YLR384C, strain iki3, hits give low values 0.985 | locus YLR418C, strain cdc73, hits give low values 0.973 | locus YML016C, strain PPZ1, hits give low values 0.991 | locus YML032C, strain rad52, hits give low values 0.99 | locus YML120C, strain ndi1, hits give low values 0.991 | locus YML124C, strain tub3, hits give low values 0.984 | locus YMR058W, strain fet3, hits give low values 0.991 | locus YMR078C, strain ctf18, hits give low values 0.977 | locus YMR125W, strain sto1, hits give low values 1 | locus YMR129W, hits give low values 0.996 | locus YMR205C, strain PFK2, hits give low values 0.991 | locus YMR223W, strain ubp8, hits give low values 0.985 | locus YMR231W, strain pep5, hits give low values 0.984 | locus YMR307W, strain GAS1, hits give low values 1.08 | locus YNL067W, strain RPL9B, hits give low values 0.988 | locus YNL071W, strain lat1, hits give low values 0.988 | locus YNL128W, strain TEP1, hits give low values 0.992 | locus YNL153C, strain GIM3, hits give low values 0.988 | locus YNL183C, strain NPR1, hits give low values 0.974 | locus YNL209W, strain ssb2, hits give low values 0.997 | locus YNL233W, strain BNI4, hits give low values 0.982 | locus YNL248C, strain rpa49, hits give low values 0.997 | locus YNL250W, strain rad50, hits give low values 0.99 | locus YNL271C, strain bni1, hits give low values 0.975 | locus YNL298W, strain CLA4, hits give low values 0.989 | locus YNL307C, strain MCK1, hits give low values 0.969 | locus YNL322C, strain KRE1 (second series), hits give low values 0.98 | locus YNR049C, strain mso1, hits give low values 0.987 | locus YNR052C, strain pop2, hits give low values 0.973 | locus YOL012C, strain htz1 0.945 | locus YOL147C, strain pex11, hits give low values 0.979 | locus YOR001W, strain rrp6, hits give low values 0.958 | locus YOR061W, strain CKA2, hits give low values 0.997 | locus YOR069W, strain VPS5, hits give low values 0.987 | locus YOR070C, strain gyp1, hits give low values 0.999 | locus YOR080W, strain dia2, hits give low values 0.987 | locus YOR083W, strain WHI5, hits give low values 0.988 | locus YOR106W, strain vam3, hits give low values 0.989 | locus YOR136W, strain idh2, hits give low values 0.964 | locus YOR144C, strain elg1, hits give low values 0.983 | locus YOR184W, strain ser1, hits give low values 0.988 | locus YOR231W, strain MKK1, hits give low values 1 | locus YOR265W, strain rbl2, hits give low values 0.984 | locus YOR270C, strain vph1, hits give low values 1.02 | locus YOR290C, strain snf2, hits give low values 0.999 | locus YOR316C, strain cot1, hits give low values 0.981 | locus YPL051W, strain arl3, hits give low values 0.985 | locus YPL055C, strain LGE1, hits give low values 1 | locus YPL078C, strain atp4, hits give low values 0.989 | locus YPL106C, strain sse1, hits give low values 0.991 | locus YPL240C, strain hsp82, hits give low values 1 | locus YPL256C, strain CLN2, hits give low values 1.06 | locus YPR119W, strain clb2, hits give low values 0.978 | locus YPR141C, strain kar3, hits give low values 0.968 | locus YPR163C, strain tif3, hits give low values 0.979 | locus YPR167C, strain met16, hits give low values 0.974 | strain wtn01, hits give low values 0.952
